Source: PubChem
FMDV antiviral = antivirals against foot and mouth disease virus. AID 1159524. 1.2% of 410,000 active. FMDV antiviral cell-based qHTS. Potency, µM (highest dose often 57.9 µM), without a hit: at the top dose activity change, negative = inhibition, most hits filed as inhibitors; calls by dose curve; tested in HEK293T cells; note: read-out not given here; potency is the fitted concentration of half-maximal effect; nearly all actives have a fitted effect of over 45% in size
VACV mCherry inh = inhibitors of vaccinia virus infection (mCherry reporter signal); 0.63% of 310,000 active; Potency, µM (titrated, usually from 36.5 µM), without a hit: at the top dose activity change, negative = inhibition, actives largely listed as inhibitors; Vaccinia virus mCherry reporter infection, fluorescence; calls by dose curve; tested in A549 cells; note: potency is the fitted concentration of half-maximal effect; nearly all actives have a fitted effect of over 35% in size
HCMV antiviral = inhibitors of human cytomegalovirus. HFF cells, HCMV-luciferase reporter, 72 h; active compounds read low. activity change, negative = inhibition, % at 57.5 µM. 4.5% of 410,000 active. AID 1259415; in the data active = activity change below about -60%; inconclusive = no clear call, values can overlap the other calls; inactive = above about -39%
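Two-dose cell screen: HFF monolayers treated with compounds and infected with luciferase-expressing HCMV at 1 PFU/cell, 72 h at 37C, then lysed for luciferase measurement.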
HCV inh = inhibitors of hepatitis C virus infection; Huh7.5.1 HCVcc-Cre infection, luciferase reporter, 44 h; Potency, µM (top dose mostly 41.8 µM), for the others: top-dose activity change, negative = inhibition, actives largely listed as inhibitors; 3.4% of 340,000 active; AID 651820; note: potency is the fitted concentration of half-maximal effect
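Antiviral activity was scored by luciferase reporter output from cells infected with HCVcc-Cre (~0.5 moi) in presence of compound, 44 h infection period, cells seeded 1,000/well 4 h prior.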
FBPA Giardia inh = inhibitors of Giardia lamblia fructose-1,6-bisphosphate aldolase | 0.71% of 290,000 active | purified Giardia FBPA | A8B2U2 | Potency, µM (highest dose often 59.6 µM), for inactives: top-dose activity, negative = inhibition, actives largely listed as inhibitors; note: potency is the fitted concentration of half-maximal effect; nearly all actives have a fitted effect of over 55% in size
Target sequence (A8B2U2 whole entry, looked up): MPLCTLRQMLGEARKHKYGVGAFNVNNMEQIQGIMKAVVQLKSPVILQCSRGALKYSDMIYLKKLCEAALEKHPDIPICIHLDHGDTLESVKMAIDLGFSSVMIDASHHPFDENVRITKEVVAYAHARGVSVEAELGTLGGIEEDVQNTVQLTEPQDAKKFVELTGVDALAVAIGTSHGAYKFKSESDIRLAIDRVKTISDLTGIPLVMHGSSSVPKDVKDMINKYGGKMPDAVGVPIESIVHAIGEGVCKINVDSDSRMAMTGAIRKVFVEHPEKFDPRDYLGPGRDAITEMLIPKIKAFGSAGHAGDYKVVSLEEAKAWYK
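Giardia FBPA (40 nM reagent) was preincubated 10 min at RT with compound (up to 57.5 uM final), then substrate plus GAPDH/TPI/NAD/arsenate coupling system with diaphorase/resazurin was added; resorufin fluorescence (525/598 nm) was read after 20 min.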
VACV Venus inh = inhibitors of vaccinia virus (Venus reporter). 0.46% of 330,000 active. Potency, µM (series often up to 36.5 µM), inactives show top-dose activity change, negative = inhibition, actives largely listed as inhibitors. Vaccinia virus Venus reporter expression, fluorescence; calls by dose curve; tested in A549 cells; note: potency is the fitted concentration of half-maximal effect; nearly all actives have a fitted effect of over 30% in size
The depositor's hits bear a star; i = inactive; ? = inconclusive; · = no result given; + = active, no number; [ ] = remark or other dose. Most compounds without a hit are left out; they make up all but 7.5% or so of the library. Unless noted, calls come from the whole dose curve; as a rule, active = well fitted curve in the direction sought with a large enough effect; inconclusive = small, poorly fitted or top-dose-only effect, or another doubt; inactive = no such curve, though single readings can be large; an effect the other way counts as inactive or inconclusive. % is set by controls: 0 for no effect and ±100 for the full control effect.

SMILES	FMDV antiviral	VACV mCherry inh	HCMV antiviral	HCV inh	FBPA Giardia inh	VACV Venus inh
O=C(OCc1cn([C@H]2CN(C(=O)C3CCCCC3)[C@@H](c3ccccc3)C[C@@H]2O)nn1)c1ccccc1	-9%	4%	12	·	·	-16%
COc1ccc(C(=O)/C(=C\N(C)C)n2nc(C)cc2C)cc1	-7%	-24%	-18	10%	2%	-8%
COc1ccc(N(Cc2cccs2)C(=O)c2ccc(OC)c(Cl)c2)cc1	-5%	-15%	-91*	·	·	-13%
CS(=O)(=O)N(CCc1ccccc1)CC(=O)N1CCCCCC1	-16%	i	-12	·	·	-11%
Cc1cncn1CCc1nc2c3ccccc3nc(SCC(=O)Nc3ccccc3F)n2n1	-9%	-21%	-67*	·	·	-18%
C=CC[n+]1c(/C=C/c2ccc(OC(C)=O)c(OC)c2)ccc2ccccc21	-22%	·	-100*	?	4%	·
COc1cccc2cc(-c3nc4sc(C(=O)Nc5ccc(F)cc5F)c(C)c4c(=O)[nH]3)c(=O)oc12	7%	-4%	+	·	·	23%
C[C@@]12CCOC13C=CC(=O)C=C3CC[C@H]2O (stereo not given in full)	·	·	-13	·	·	·
CCOC(=O)c1cnc(-c2ccccc2)nc1-c1ccccc1	-9%	-4%	-102*	-12%	2%	-16%
COc1cc(-c2coc3cc(OC)c(OC)c(OC)c3c2=O)cc(OC)c1OC	-1%	i	·	·	-1%	?
O=Cc1cc2ccccc2nc1SCc1ccc(Cl)cc1	-21%	?	-82*	?	1%	0%
Cc1ccc(C(=O)C[n+]2cccc3cccc(O)c32)cc1	·	-1%	·	·	·	3%
Nc1ncnc2c1ncn2C1OC(COP(=O)(O)O)C(O)C1O (stereo not given)	5%	-12%	101	7%	17%	-4%
CN(c1cccc(NC(=O)c2ccc(Cl)c(S(=O)(=O)Nc3ccccc3)c2)c1)S(C)(=O)=O	19%	-24%	2	10µM*	-4%	?
COCC(C)NCc1cc2ccc(OC)cc2nc1N1CCN(c2ccc(F)cc2)CC1 (stereo not given)	-23%	?	·	·	·	?
COc1ccccc1-n1cc([C@@H]2C[C@H]3CN(c4ccccc4)C(=O)[C@]34CCCN24)cn1	-7%	-17%	-97*	5.6µM*	-2%	-16%
S=c1[nH]nc(C2CCCCC2)n1/N=C/c1ccncc1	-14%	i	-88*	8%	-3%	2%
Cc1ccc(C(=O)N/N=C\c2ccncc2)s1	17%	i	36	-3%	·	-17%
Cc1ccc(O)c(Nc2nc(-c3ccccc3)nc3ccccc23)c1	-16%	-2%	-30	-29%	?	-9%
C=CCn1c(SCC(=O)Nc2cc(NC(C)=O)ccc2OC)nnc1-c1ccccn1	-15%	·	37	-2%	-10%	·
CCOc1ccc(OCCC(=O)Nc2cccc(S(=O)(=O)N3CCCC3)c2)cc1	0%	?	-32	11µM*	·	-20%
Cc1cc(-c2ccc(C)c(S(=O)(=O)NCCC(C)N3CCCCCC3)c2)on1 (stereo not given)	13%	·	12	-19%	-6%	·
O=C(Nc1ccc(S(=O)(=O)N2CCc3ccccc32)cc1)c1ccco1	?	?	-81*	8.9µM*	-1%	-20%
COc1ccc(C2/C=C\CN(C(=O)OCC3c4ccccc4-c4ccccc43)CC(=O)N2Cc2cccc(F)c2)cc1 (stereo not given)	-26%	i	-12	10µM*	-6%	0%
O=C(CSc1nc2ccc([N+](=O)[O-])cc2[nH]1)NC1CCCCCC1	5.6µM*	?	13	14µM*	-2%	?
SMILES	FMDV antiviral	VACV mCherry inh	HCMV antiviral	HCV inh	FBPA Giardia inh	VACV Venus inh
Cc1c(C(=O)N2CCCC(C)C2)sc2ncnc(NCCN3CCCCC3)c12 (stereo not given)	1%	-23%	·	·	·	-11%
O=C(NCCn1ccc2ccccc21)c1ccc(S(=O)(=O)N2CCCCC2)cc1	?	i	-67*	?	0%	-5%
CCCOc1ccc(-c2cn3ccccc3n2)cc1	-54%	·	-64*	?	-17%	·
CCN(CC)c1ccc(NC(=O)c2cc(C)nc3c2c(C)nn3-c2ccc(C)cc2)c(C)c1	-22%	-12%	18	·	·	1%
O=C(O)c1ccc(Nc2nc3ccccc3nc2NS(=O)(=O)c2cccs2)cc1	-21%	i[7.34 µM]	29	1%	15%	0%[7.34 µM]
Cc1nc2ccccc2n(CC(=O)Nc2cc(Cl)cc(Cl)c2)c1=O	-28%	i	-61*	-28%	6%	-10%
COc1ccc(/C=N/Nc2nc(-c3cccc(S(=O)(=O)N4CCCC4)c3)cs2)cc1OC	?	-22%	?	10µM*	-6%	-14%
O=C(Cc1cccs1)NNC(=S)NCc1ccco1	-9%	-7%	3	3%	-1%	-6%
Cc1ccc(Nc2sc(C(=O)c3ccc(F)cc3)c(N)c2S(=O)(=O)c2ccc(C)cc2)cc1	-8%	-23%	-8	·	·	-19%
CCN(C(=O)c1cccs1)c1nnc(-c2ccncc2)s1	11%	-4%	-65*	0%	-1%	-7%
Cc1ccc(NC(=O)C(=O)NCCc2csc3nc(-c4ccccc4C)nn23)cc1Cl	-6%	-1%	17	·	·	13%
O=C(C[n+]1ccncc1)c1ccc(Br)cc1	·	-19%	·	·	·	-2%
Cc1noc(C)c1CSCC(=O)Nc1nc(-c2ccc(F)c(F)c2)cs1	18µM*	i	-39	13µM*	·	-12%
Cc1ccc(O)c(-c2cc(C(=O)Nc3ccc(S(=O)(=O)N4CC(C)OC(C)C4)cc3)[nH]n2)c1 (stereo not given)	?	·	-14	11µM*	2%	·
COc1cc(CNc2ccc(N3CCN(C(C)=O)CC3)cc2)ccc1OCc1ccc(F)cc1	-16%	?	-73*	1%	-14%	-26%
CCOc1ccc(-c2nc(C#N)c(NCC3CCCO3)o2)cc1 (stereo not given)	23%	·	27	-7%	-4%	·
O=C(Nc1ccc(Cl)cc1)Nc1nnc(SCc2ccc(Cl)cc2)s1	?	·	-18	13%	5%	·
COc1ccccc1OCC(=O)Nc1cc(Cl)ccc1N1CCCCC1	?	i	?	10µM*	·	-19%
CCOC(=O)c1cc(-c2ccccc2)nc2nc(N(CC)CC)sc12	-25%	-10%	-90*	14µM*	-6%	-20%
COCCn1c(C)cc(O)c(C(c2ccccc2OC)N2CCCCC2)c1=O (stereo not given)	-9%	-10%	-6	·	·	-6%
